In the library only some 1.7% were active in any assay of this set; here they are far more common.
E-sel TNF inh – blocks E-selectin expression induced by TNF alpha; HUVEC TNFa-induced E-selectin immunofluorescence, high content; inhibition, % at 2 µM; 0.71% of 120,000 active; AID 1246;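 active = inhibition above the batch mean plus 3 SD, and confirmed as a hit on visual image review, cut at about 43% in these data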
VCAM1 TNFa inh – reduces TNF alpha induced VCAM1 expression in HUVEC; inhibition, % at 2 µM; 0.48% of 95,000 active; HUVEC TNFa-induced VCAM-1 immunofluorescence, high-content imaging; AID 802;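 active = inhibition above the batch mean plus 3 SD, with images confirmed as a hit by eye, cut at about 37% in these data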
IL1B NFkB pot – enhances IL-1B driven NFkB nuclear translocation | AID 819 | HUVEC IL-1B NFkB p65 nuclear translocation imaging | activation, % at 2 µM | 0.3% of 94,000 active;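 active = activation above 40%, about the mean plus 3 SD, also judged a hit on visual image review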;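 note: percent activation is computed from the nuclear over cytoplasmic p65 intensity ratio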
IL1B cytotox – toxic to HUVEC cells under IL-1B stimulation; AID 845; cell count reduction, % at 2 µM; HUVEC cell count loss, Hoechst imaging, IL-1B stimulated; 0.41% of 94,000 active;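 active = cell count reduction more than 3 SD above the screen-wide mean, cut at about 70% in these data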
HUVEC tox TNFa – toxic to HUVEC cells under TNF alpha stimulation | HUVEC TNFalpha-stimulated, Hoechst cell count, imaging | cell count reduction, % at 2 µM | 0.17% of 93,000 active | AID 848;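 active = cell count reduction exceeding the screen mean by over 5 SD, scaled to untreated wells per plate, cut at about 78% in these data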;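 note: cells counted after 24 h of TNF alpha exposure following the 1 h pretreatment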
IL1B NFkB inh – blocks IL-1B driven NFkB nuclear translocation in HUVEC cells | AID 796 | HUVEC IL-1B NFkB p65 nuclear translocation imaging | inhibition, % at 2 µM | 0.43% of 94,000 active;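 active = inhibition above about 30% together with a positive call from visual inspection of the well image, limit read from the data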;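 note: nuclear over cytoplasmic p65 intensity ratio measured by imaging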
Large screens that a line does not name were inactive.

CN(c1ccccc1)S(=O)(=O)c1cccc(C(=O)N2CCN(c3ccccn3)CC2)c1	HUVEC tox TNFa 82 (no result: E-sel TNF inh)
O=S(=O)(c1ccc(F)cc1)N1CCN(c2ccc(-c3ccccc3)nn2)CC1	none (no result: VCAM1 TNFa inh, IL1B NFkB pot, IL1B cytotox, HUVEC tox TNFa, IL1B NFkB inh)
CCN(CC)CCNC(=O)CS(=O)Cc1nc(-c2ccccc2Cl)oc1C (stereo not drawn)	E-sel TNF inh 71
COc1ccc(NS(=O)(=O)c2cc(C)ccc2NC(=O)c2cc(C)oc2C)cc1	VCAM1 TNFa inh 44.4
O=C1CCCc2c1cc(C(=O)NC1CCSC1=O)c(=O)n2-c1ccccc1 (stereo not drawn)	HUVEC tox TNFa 94 (no result: VCAM1 TNFa inh)
O=C(NCCO)c1ccc2[nH]c3c(c2c1)CCCC3	none
NC(=O)C1CCCN(C(=S)Nc2cccc3ccccc23)C1 (stereo not drawn)	E-sel TNF inh 70 (no result: VCAM1 TNFa inh, IL1B NFkB pot, IL1B cytotox, HUVEC tox TNFa, IL1B NFkB inh)
CCC(C)(CC(=O)N(C)CCC#N)c1ccccc1 (stereo not drawn)	IL1B cytotox 83.7
Cn1cc([N+](=O)[O-])c(C(=O)Nc2ccc(Br)cn2)n1	E-sel TNF inh 54
CN(C)C(=O)c1ccc(NC(=O)COc2ccc([N+](=O)[O-])cc2)cc1	none (no result: VCAM1 TNFa inh, IL1B NFkB pot, IL1B cytotox, HUVEC tox TNFa, IL1B NFkB inh)
O=C(c1cc2ccccc2o1)N1CCN(c2ccccc2Cl)CC1	IL1B cytotox 93 (no result: E-sel TNF inh)
CCn1c(NCc2c[nH]c3ccccc23)nc2ccccc21	none
Cc1cccc(-n2cc(C(=O)O)c(=O)cc2C)c1	none (no result: VCAM1 TNFa inh, IL1B NFkB pot, IL1B cytotox, HUVEC tox TNFa, IL1B NFkB inh)
c1ccc(Cn2cnc3ccccc32)cc1	IL1B cytotox 94.8
O=C(NCc1cccnc1)C1CCN(S(=O)(=O)c2cccs2)CC1	E-sel TNF inh 69
Cc1csc(NC(=O)CSc2nnc(-c3ccc(S(=O)(=O)N4CCCC4)cc3)o2)n1	VCAM1 TNFa inh 72.9 (no result: E-sel TNF inh)
COc1cc(C2C(C#N)=C(N)Oc3cc(N(C)C)ccc32)cc2c1OCO2 (stereo not drawn)	VCAM1 TNFa inh 97 (no result: E-sel TNF inh)
CN1C(=O)CSC1=NC12CC3CC(CC(C3)C1)C2	IL1B NFkB pot 40.0
CCOC(=O)c1ccc(Nc2nc(-c3cccnc3)nc3ccccc23)cc1	IL1B cytotox 86
N=c1c2c(-c3ccccc3)c(-c3ccccc3)n(Cc3ccccc3)c2ncn1CCCn1ccnc1	VCAM1 TNFa inh 73
O=S(=O)(Nc1ccccc1N1CCCCC1)c1ccc(F)cc1F	none (no result: VCAM1 TNFa inh, IL1B NFkB pot, IL1B cytotox, HUVEC tox TNFa, IL1B NFkB inh)
CC(NCc1ccccc1)C1COc2ccccc2O1 (stereo not drawn)	IL1B NFkB pot 49
COc1ccc(CCN(C(=O)c2cccc(F)c2)C2CC(=O)N(c3ccc(OC)cc3)C2=O)cc1 (stereo not drawn)	none
Cc1cc(C(=O)N2CCc3ccccc32)c2ccccc2n1	E-sel TNF inh 64
COc1ccc2c(c1)CC/C2=N\NC(=O)c1ccccc1	none (no result: VCAM1 TNFa inh, IL1B NFkB pot, IL1B cytotox, HUVEC tox TNFa, IL1B NFkB inh)
O=C(CSc1ncnc2ccccc12)NCC(=O)c1ccccc1	none (no result: VCAM1 TNFa inh, IL1B NFkB pot, IL1B cytotox, HUVEC tox TNFa, IL1B NFkB inh)
CCCn1nnc(NC(=O)c2cccc(OCC(C)C)c2)n1	E-sel TNF inh 93 (no result: VCAM1 TNFa inh, IL1B NFkB pot, IL1B cytotox, HUVEC tox TNFa, IL1B NFkB inh)
COc1ccc(C(=O)CSc2nnc(COc3ccc(C#N)cc3)n2-c2ccccc2)cc1	none (no result: E-sel TNF inh)
O=C(Nc1ccc(Cc2ccc(NC(=O)N3CCOCC3)cc2)cc1)N1CCOCC1	none (no result: VCAM1 TNFa inh, IL1B NFkB pot, IL1B cytotox, HUVEC tox TNFa, IL1B NFkB inh)
COc1ccccc1NC(=S)N(Cc1ccco1)Cc1cc2cc(C)c(C)cc2[nH]c1=O	none (no result: VCAM1 TNFa inh, IL1B NFkB pot, IL1B cytotox, HUVEC tox TNFa, IL1B NFkB inh)
CCc1nnc(-n2nc(C)cc2-c2ccccc2)n1N	IL1B cytotox 95, IL1B NFkB inh 98
COc1ccc(C(=O)NCCNC(C)=O)cc1S(=O)(=O)NCc1ccc(Cl)cc1	E-sel TNF inh 57
Cc1ccc2c(ccc(=S)n2C)c1	none (no result: VCAM1 TNFa inh, IL1B NFkB pot, IL1B cytotox, HUVEC tox TNFa, IL1B NFkB inh)
COC(=O)c1cc(Br)c(=O)n(Cc2ccncc2)c1	E-sel TNF inh 64
Cc1oc(-c2ccc(Cl)cc2)cc1-c1nn2c(-c3ccoc3C)nnc2s1	VCAM1 TNFa inh 54 (no result: HUVEC tox TNFa)
CCc1nnc(NC(=O)C2CCCN(S(=O)(=O)c3ccc(OC)cc3)C2)s1 (stereo not drawn)	none (no result: VCAM1 TNFa inh, IL1B NFkB pot, IL1B cytotox, HUVEC tox TNFa, IL1B NFkB inh)
CCCNC(=O)c1ccccc1NC(=O)c1ccc(CSc2ccccc2)cc1	none
O=C(OCCN1C(=O)c2ccccc2C1=O)c1cc2ccccc2o1	IL1B NFkB pot 45 (no result: E-sel TNF inh)
CCN(CC)CCN(C(=O)c1ccc(CN2CCCCC2)o1)C(C(=O)NC1CCCCC1)c1ccc(F)cc1 (stereo not drawn)	none (no result: VCAM1 TNFa inh, IL1B NFkB pot, IL1B cytotox, HUVEC tox TNFa, IL1B NFkB inh)
CCOC(=O)c1ccc(NC(=S)NCCc2ccccc2)cc1	none (no result: HUVEC tox TNFa)
CCOCCCNCC(=O)Nc1ccc(S(=O)(=O)NC(C)CC)cc1 (stereo not drawn)	none (no result: VCAM1 TNFa inh, IL1B NFkB pot, IL1B cytotox, HUVEC tox TNFa, IL1B NFkB inh)
C=C(Cl)COc1cc(C)cc2oc(=O)cc(CC)c12	IL1B NFkB inh 47
